For orientation: IC50 means the concentration needed to halve the response being measured.

The structures appear in SMILES notation. “And” between values parts separate entries of the source, which are not always exact repeats. Equal values may be shown once. Inconclusive results are not listed. The source made the active and inactive calls. Unless noted, no cut-off is given here; in the data, nearly all actives have IC50 up to about 30 µM.

The nature of the first test: growth inhibition of DIPG cells – cell-based, MIPE5.0 library, qHTS (AID 1347068).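 For IC50: cells exposed to compound for 48 hours before viability readout.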 As to conditions: SU-DIPG-XXV viability.
Consider `OCCn1cc(-c2ccc3c(c2)CC/C3=N\O)c(-c2ccncc2)n1`, for which the outcome was inactive.

Turning to `CNc1nc(Nc2ccc(C(=O)N3CCOCC3)cc2OC)ncc1Cl`, the molecule was called inactive.

Regarding `CC[C@H](CC#N)OC(=O)N[C@@H](C)c1cccc(NC(=O)Nc2ccc(-c3cnco3)c(OC)c2)c1`, the IC50 is 14.8 µM (active). In the case of `O=C(CCCCCCC(=O)Nc1ccc([C@H]2O[C@@H](CSc3nc(-c4ccccc4)c(-c4ccccc4)o3)C[C@@H](c3ccc(CO)cc3)O2)cc1)NO`, the molecule was classed as inactive. `CNC(=O)c1cc(Oc2ccc(NC(=O)Nc3ccc(Cl)c(C(F)(F)F)c3)c(F)c2)ccn1`: the IC50 is 20.9 µM (active).

As to `Nc1cccc(-c2cc3c(Oc4cccc(O)c4)ncnc3[nH]2)c1`, the IC50 was 8.33 µM (active).

For `CN(C)CC(=O)N1CCC(c2ccc(NC(=O)c3ncc(C#N)[nH]3)c(C3=CCCCC3)c2)CC1`, the molecule was called inactive. As for `CS(=O)(=O)N1CCc2c(-c3cnc(N)nc3)nc(N3CCOCC3)nc21`, the IC50 is 0.934 µM (active).

`CCC(=C/[C@H](C)C/C=C/C(C)=C/[C@@H](C)C(=O)[C@@H](C)[C@H](O)[C@@H](C)C/C(C)=C/C(=O)O)/C=C/[C@@H]1OC(=O)C=C[C@@H]1C`: the IC50 is 0.833 µM (active).

In the case of `O=c1ccn([C@@H]2O[C@H](CO)[C@@H](O)[C@@H]2F)c(=O)[nH]1`, the molecule was classed as inactive. Turning to `CC(C)(O)CC(=O)NCCn1ccc2ncnc(Nc3ccc(Oc4cccc(C(F)(F)F)c4)c(Cl)c3)c21`, the IC50 was 23.5 µM (active). As for `CC(=O)Oc1cc2c(s1)CCN(C(C(=O)C1CC1)c1ccccc1F)C2` (stereo unspecified), the result was inactive. On the same count and under the same terms, for `Nc1ccn([C@@H]2O[C@H](CO)[C@@H](O)C2(F)F)c(=O)n1` the value was “inactive”. Consider `CO[C@@H]1[C@@H](O)[C@H](O)[C@@H](n2c3c(Cl)cccc3c3c4c(c5c6cccc(Cl)c6[nH]c5c32)C(=O)NC4=O)O[C@H]1CO`, for which the outcome was inactive. Turning to `CNc1nccc(-c2cccnc2Oc2cc(C(=O)Nc3cccc(C(F)(F)F)c3)ccc2C)n1`, the IC50 was 13.2 µM (active).

Take `CC(C)=CCC/C(C)=C/CC/C(C)=C/CSc1ccccc1C(=O)O`: the molecule was classed as inactive. Same read-out and setting: for `Clc1ccc2ncc(-c3cccc(NC4CNC4)n3)n2c1` the value was “inactive”.

The nature of a further test: viability loss with induced miR-34 in A549 – imaging, A549 dox-inducible miR-34, nuclei and caspase counts, primary screen (AID 1347080;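 active = compounds whose cell count with miR-34 switched on is under 0.7 times the count with it off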). As to conditions: A549 miR-34 inducible, Hoechst nuclei count, 48 h; active compounds read low; cell number ratio, induced over uninduced.
As to `O=C(Nc1nc2cccc(-c3ccc(CN4CCS(=O)(=O)CC4)cc3)n2n1)C1CC1`, the fold change is 0.924 (inactive). The same measure, in the same setting: for `CNC(=O)c1cc(Oc2ccc(NC(=O)Nc3ccc(Cl)c(C(F)(F)F)c3)c(F)c2)ccn1` the value was 0.87 (inactive). On the same count and under the same terms, for `Nc1cccc(-c2cc3c(Oc4cccc(O)c4)ncnc3[nH]2)c1` the value was 1.45 (inactive); for `CS(=O)(=O)N1CCc2c(-c3cnc(N)nc3)nc(N3CCOCC3)nc21`, 0.998 (inactive). With `CC(C)(O)CC(=O)NCCn1ccc2ncnc(Nc3ccc(Oc4cccc(C(F)(F)F)c4)c(Cl)c3)c21`, the fold change is 0.965 (inactive).

`CC(=O)Oc1cc2c(s1)CCN(C(C(=O)C1CC1)c1ccccc1F)C2` (stereo unspecified): the fold change was 0.891 (inactive) and 0.933 (inactive). The same measure, in the same setting: with `Nc1ccn([C@@H]2O[C@H](CO)[C@@H](O)C2(F)F)c(=O)n1` the figure was 0.809 (inactive); with `COc1cc2ncnc(Nc3cccc(Cl)c3)c2cc1OC`, 1.29 (inactive) and 1.02 (inactive) and 0.9 (inactive); with `CNC(=O)c1cc(COc2nnc(Nc3ccc(Cl)cc3)c3ccoc23)ccn1`, 0.883 (inactive).
